About 10,000 (2.8%) of roughly 360,000 compounds were called active. About 4% were inconclusive and are not listed. This excerpt belongs to a sample that is enriched for actives. Values without a mark were called inactive. Calls come from the whole dose curve; as a rule, active = well fitted inhibition curve with a large enough effect; inconclusive = small, poorly fitted or top-dose-only effect; inactive = flat fitted curve, though single readings scatter.

The results in this text go back to PubChem BioAssay AID720504 (National Center for Advancing Translational Sciences (NCATS), 2013).
% is set by controls: 0 for no effect and ±100 for the full control effect; potency is the fitted concentration of half-maximal effect.

Sequence of Serine/threonine-protein kinase PLK1 (Homo sapiens) (P53350 whole entry, looked up, the tested form may be a part): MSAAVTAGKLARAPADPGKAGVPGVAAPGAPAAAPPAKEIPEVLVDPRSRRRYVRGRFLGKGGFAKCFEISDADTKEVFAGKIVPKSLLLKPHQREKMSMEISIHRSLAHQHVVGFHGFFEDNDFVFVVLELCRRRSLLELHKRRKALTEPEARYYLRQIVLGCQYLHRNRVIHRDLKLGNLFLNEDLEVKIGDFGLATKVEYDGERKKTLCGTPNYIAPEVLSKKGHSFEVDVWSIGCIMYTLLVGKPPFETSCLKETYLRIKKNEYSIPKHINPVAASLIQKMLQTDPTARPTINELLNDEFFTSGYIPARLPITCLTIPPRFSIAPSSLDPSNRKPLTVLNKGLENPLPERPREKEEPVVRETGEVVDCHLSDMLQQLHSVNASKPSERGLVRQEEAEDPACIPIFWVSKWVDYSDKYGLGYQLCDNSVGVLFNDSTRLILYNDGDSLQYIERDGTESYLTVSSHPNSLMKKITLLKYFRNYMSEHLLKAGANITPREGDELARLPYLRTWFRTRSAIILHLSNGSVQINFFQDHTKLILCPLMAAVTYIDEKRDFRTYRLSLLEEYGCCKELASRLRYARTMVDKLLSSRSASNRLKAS

This experiment addresses Serine/threonine-protein kinase PLK1 (Homo sapiens) (UniProt P53350). Nature of the experiment: qHTS for Inhibitors of PLK1-PDB (polo-like kinase 1 - polo-box domain): Primary Screen. For max response, negative = inhibition: series mostly up to about 57 µM. Note: nearly all actives have a fitted effect of over 65% in size. Conditions: Plk1 PBD binding of FITC phosphopeptide, fluorescence polarization. (In qHTS, concentration-response curves come from the screen itself.)
With `CCN(CC)C(=O)c1ccc(NC(=O)c2cc(-n3cnnc3)ccc2Cl)cc1`, the max response, negative = inhibition was -5.96%. Consider `CCN(CC)C(=O)Oc1ccc(NC(=O)N2CCOCC2)cc1`, for which the max response, negative = inhibition was -7.81%. In the case of `O=C1NC(=O)N(Cc2ccco2)C(=O)/C1=C\c1ccc(-c2ccc(F)cc2)o1`, the Potency was 0.423 µM (active).

With `O=C(N/N=C/c1c(O)n(Cc2ccccc2)c(=O)[nH]c1=O)c1ccccc1`, the max response, negative = inhibition was -9.07%.

Regarding `CC(CC(C#N)(c1ccccc1)c1ccccc1)N1CCCCC1` (stereo not given), the max response, negative = inhibition is -6.42%. For the compound `CCOc1ccc(CN(CCCl)CCCl)cc1C(=O)OC`, the Potency was 26.7 µM (active). For `O=c1[nH]c2ccccc2n1C1CCN(C(c2ccccc2)c2nnnn2Cc2ccccc2)CC1` (stereo not given), the max response, negative = inhibition was 3.89%. `CCOC(=O)C1=C(C)OC(N)=C(C(=O)OC)C12C(=O)Nc1ccc(Br)cc12` (stereo not given): the max response, negative = inhibition is 0.0447%. As to `CN(C)C(=O)Oc1ccc(NC(=O)N2CCOCC2)cc1`, the max response, negative = inhibition was -3.11%. On to `COc1ccc(N2C(=O)/C(=C/c3ccco3)C(=O)NC2=S)cc1`, for which the Potency was 2.67 µM (active). Turning to `CCOC(=O)CNC(=O)N1Cc2cc(N3CCCCC3)ccc2-n2nncc2C1`, the max response, negative = inhibition is -3.84%. Still for that read-out and setting: next, `CC(C)c1ccc(O)c(CN2CCN(c3ccccc3)CC2)c1`: 6.47%; `COc1ccccc1OC(=O)c1ccc(C)c(S(=O)(=O)N2CCOCC2)c1`: -17.4%.

Regarding `O=C1NC(=O)C(C/C=C/c2ccccc2)C(=O)N1`, the max response, negative = inhibition was -29.7%.

`CN1CCC(OC(=O)c2cccc(F)c2)CC1`: the max response, negative = inhibition is -15.3%. With `c1ccc(Cc2nn3c(Cn4cnc5ccccc54)nnc3s2)cc1`, the Potency is 11.9 µM (active). Turning to `CC12CCC3C(CCC4CC(=O)CCC43C)C1CC(=NO)C2=O` (stereo not given), the max response, negative = inhibition was 6.72%.

`CC=C(C)C(=O)OC1CCN2CC=C(COC(=O)C(O)(C(C)OC)C(C)(C)O)C12` (stereo not given): the max response, negative = inhibition is -10.3%. As to `CN1CCC(N(C)Cc2cccnc2)CC1`, the max response, negative = inhibition is -7.61%. As to `CCOP(=O)(OCC)C(NC(=O)NC)C(N)=O` (stereo not given), the max response, negative = inhibition was 0.136%. For the compound `O=C1NC(=O)N(Cc2ccco2)C(=O)/C1=C\c1cccn1CCOc1ccccc1`, the Potency is 15 µM (active). For `CN(C)C(=O)Oc1ccc(OCc2cccc[n+]2C)cc1`, the max response, negative = inhibition was -4.14%.

Regarding `CC(C)(C)c1ccc(OC(=O)N2CCCCC2)cc1`, the Potency is 23.8 µM (active).

Consider `O=c1[nH]c(=S)[nH]c(O)c1/C=C1\C=Nc2ccccc21`, for which the Potency was 1.19 µM (active). For the compound `CC(=CCOc1ccc2ccc(=O)oc2c1)C1=CC(=O)C(C)(C)O1`, the max response, negative = inhibition was -1.51%. With `S=C(NCCc1ccccc1)N1Cc2cc(N3CCOCC3)ccc2-n2nncc2C1`, the max response, negative = inhibition was -7.87%. `C[N+]12CN3CN(CN(C3)C1)C2`: the max response, negative = inhibition is -1.32%. As for `CCN1C(=O)C(=Cc2c(C)n(CC(=O)NCC3CCCO3)c3ccccc23)C(=O)N(CC)C1=S` (stereo not given), the Potency is 1.06 µM (active).

As to `CCOC(=O)C1SC2(C(F)(F)C(F)F)CC1(O)c1c(c(OC)c3occc3c1OC)O2` (stereo not given), the max response, negative = inhibition was 0.906%. With `COc1ccccc1N=Nc1c(O)[nH]c(=S)[nH]c1=O`, the max response, negative = inhibition was 13.3%. For `CCCCC(=O)N/N=C/c1c(O)n(CCC2=CCCCC2)c(=O)[nH]c1=O`, the max response, negative = inhibition is -3.58%. Regarding `COc1ccccc1C1=NCc2nnc(CSC)n2-c2ccc(Cl)cc21`, the max response, negative = inhibition is 2.66%. For the compound `CCn1cc(CN2CCCC(C(=O)c3cccc(C(F)(F)F)c3)C2)cn1` (stereo not given), the max response, negative = inhibition was -6.76%. The same measure, in the same setting: next, `CCOC(=O)C(O)(c1ccc(N)c(OC)c1)C(F)(F)F` (stereo not given): -1.46%; `COc1ccc(-n2nnnc2C(c2cccc3ccccc23)N2CCC(n3c(=O)[nH]c4ccccc43)CC2)cc1` (stereo not given): -4.82%.

For the compound `CC(c1ccccc1)(c1ccccc1)c1ccncc1`, the max response, negative = inhibition is -1.65%.

Regarding `c1cc2c(c(NC3=NCCCS3)c1)CCCC2`, the max response, negative = inhibition was -11.8%. On the same count and under the same terms, next, `CCC(=O)c1ccc(OCC(=O)N2CCN(CC(=O)Nc3ccc(C)cc3)CC2)cc1`: -6.03%; `N=c1ccccn1Cc1ccccc1`: -5.72%; `Cc1cccc(NC(=O)OC2CN3CCC2CC3)c1` (stereo not given): 3.5%.

For `O=C1NC(=O)N(CCc2ccc(F)cc2)C(=O)/C1=C/C=C/c1ccccc1`, the Potency is 0.532 µM (active). As for `COC(=O)C[C@H]1CC[C@H]2NC[C@@H](O)COC[C@@H]2O1`, the max response, negative = inhibition is -11.8%. `CCOC(=O)C1(Cc2ccc(Cl)cc2)CCN(C(C)CCn2cccn2)CC1` (stereo not given): the max response, negative = inhibition was -2.75%. Consider `O=C1NC(=O)N(c2ccccc2)C(=O)/C1=C/c1ccc([N+](=O)[O-])s1`, for which the Potency was 2.67 µM (active).

As to `CCC(C)(O)C(=O)OC1C(=O)OC2CC3C(C)=CC(=O)C(O)C3(C)C3C4(O)OCC23C1C(C)C4O` (stereo not given), the max response, negative = inhibition is -4.99%. As for `COc1ccc(NC(=O)N2Cc3ccccc3-n3nncc3C2)cc1`, the max response, negative = inhibition was -7.51%. For `COc1ccc(CN2C(=O)NC(=O)/C(=C\c3ccc(OC)c(OC)c3OC)C2=O)cc1`, the Potency is 7.52 µM (active).

Turning to `C=CCN1C(=O)NC(=O)/C(=C/c2ccc(OCC(=O)Nc3ccc(C)cc3)cc2)C1=O`, the Potency is 8.44 µM (active).

As to `Cc1noc(C)c1CSc1nc2cc(S(=O)(=O)N3CCOCC3)ccc2o1`, the Potency is 21.2 µM (active). Regarding `O=C(c1cc(S(=O)(=O)N2CCOCC2)ccc1F)N1CCC2(CC1)OCCO2`, the max response, negative = inhibition was -4.68%. As for `NCCc1c[nH]c2ccc(O)cc12`, the max response, negative = inhibition is -10.9%. For `COC(=O)C1=C(c2ccc(Cl)c(C(F)(F)F)c2)C[C@@H]2CC[C@H]1N2C(=O)NC(C)C`, the max response, negative = inhibition was -9.53%. As to `ClC(Cl)(Cl)c1ccccc1`, the max response, negative = inhibition is -9.92%. With `CN(C)CC1CCCCC1=O` (stereo not given), the max response, negative = inhibition is -3.76%.

Consider `CC(=O)Cc1ccc(OC(C)C)cc1`, for which the max response, negative = inhibition was 1.86%.
